Pf growth 48h – inhibits P. falciparum growth in the first generation, 48 h | P. falciparum luciferase growth in erythrocytes, 48 h | Potency, µM (top dose mostly 28.7 µM), actives largely listed as inhibitors | hit rate 5.9% among 310,000 | AID 504832
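Growth was read as firefly luciferase luminescence after a 48 h, 37 C, 5% CO2 exposure of compounds to reporter-bearing P. falciparum cultures (0.1% parasitemia, 2% hematocrit final) in Albumax-supplemented RPMI 1640.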
AMA1-RON2 inh – inhibitors of Plasmodium falciparum AMA1-RON2 interaction; hit rate 0.2% among 360,000; AlphaScreen AMA1-biotinylated RON2 peptide binding; Potency, µM (doses to about 58.2 µM), usual class: inhibitors; AID 720542; further: nearly all actives have a fitted effect of over 45% in size
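AMA1 (3D7) with his tag at 25 nM final met compounds first, then biotinylated RON2 peptide at 25 nM; detection used donor plus acceptor beads, 10 µg/mL apiece, read by AlphaScreen after 30 min at room temperature.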
SARS PLP yeast – inhibitors of SARS-CoV papain-like protease in yeast; S. cerevisiae expressing SARS-CoV PLpro, growth rescue; Potency, µM (top dose mostly 32.9 µM), most hits filed as activators; hit rate 0.19% among 330,000; AID 485353; calls by dose curve; further: nearly all actives have a fitted effect of over 55% in size
Pf growth 96h – P. falciparum growth inhibition at 96 hours; P. falciparum luciferase reporter growth, 96 h; Potency, µM (series often up to 28.7 µM), actives largely listed as inhibitors; hit rate 6.9% among 320,000; AID 504834
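Compounds incubated with erythrocytes infected by luciferase-expressing P. falciparum (2% hematocrit, 0.05% parasitemia final) for 96 hours, 37 C in 5% CO2. Growth inhibition scored as decreased luciferase luminescence.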
Hits are given with their value; 0 = inactive; ? = inconclusive; - = not tested or not shown; [ ] = dose if it differs, or a comment. Shown are actives, neighbours in structure and some others; about 9.4% of the full set was active somewhere. Unless noted, the call rests on the fitted dose curve; in most records, active means well fitted curve in the direction sought with a large enough effect; inconclusive means small, poorly fitted or top-dose-only effect, or another doubt; inactive means no such curve, though single readings can be large; an effect the other way counts as inactive or inconclusive.

SMILES	Pf growth 48h	AMA1-RON2 inh	SARS PLP yeast	Pf growth 96h
CC(C)(C)n1nnnc1C(c1ccccc1)N1CCN(C(=O)c2ccco2)CC1 (configuration not stated)	-	0	-	-
Cc1c2cnn(CC(=O)Nc3c(F)c(F)cc(F)c3F)c(=O)c2c(C)n1Cc1ccccc1F	0	0	0	9.3µM
CC1(C)N=C(N)N=C(N)N1c1ccc(CCCCc2ccccc2)cc1	-	0	-	-
COc1cc(C(=O)N/N=C(\Cc2ncc[nH]2)c2ccccc2)cc(OC)c1OC	?	0	0	0
CCc1ccc(OC(=O)c2cncc(Br)c2)cc1	0	0	0	?
O=C(c1ccccc1)N1C(=O)C(c2ccccc2)Oc2ccccc21 (configuration not stated)	0	0	0	0
CC(C)N(Cc1nc2ccccc2c(=O)[nH]1)C(=O)c1ccc(NC(=O)CSc2nnnn2C)cc1	?	0	0	13µM
Cc1ccccc1NC(=O)c1nn(C)c2c1CS(=O)(=O)c1ccccc1-2	0	0	0	13.1µM
Cc1ccc(CNc2c(C=O)c(=O)[nH]c3ccccc23)cc1	0	0	0	?
CCCCCOc1ccc(C(=O)Nc2ccc(S(=O)(=O)Nc3cc(C)on3)cc2)cc1	0	0	0	0
Oc1ccc(Cl)cc1C1=NNC(c2cccs2)C1 (configuration not stated)	3.29µM	0	0	11.7µM
CCC(=O)OC1C(N(C)C)CC(C)O[C@H]1O[C@H]1[C@H](C)[C@@H](O[C@H]2CC(OC)[C@@H](O)C(C)O2)[C@H](C)C(=O)O[C@@H](CC)[C@](C)(O)[C@@H](O)[C@H](C)C(=O)[C@@H](C)C[C@]1(C)O (some centres not stated)	0	-	-	7.6µM
O=C(/C=C/c1ccco1)N1CCN(S(=O)(=O)/C=C/c2ccccc2)CC1	?	0	0	?
CO[C@@H](COC(N)=O)C1=C(N2CC2)C(=O)C(C)=C(N2CC2)C1=O	0.601µM	-	-	0.536µM
CN(c1ccccc1)c1nc(N)c([N+](=O)[O-])c(N2CCCCCC2)n1	?	?	0	0
COc1ccc(Cn2c(N)c(C#N)c3nc4ccccc4nc32)cc1OC	-	0	0	?
COC(=O)C1=C(c2ccc(OCc3ccccc3)cc2)C[C@@H]2CC[C@H]1N2C(=O)NCCN1CCOCC1	-	0	0	-
CCCCCCCCCCCCCCCC[N+](C)(C)CCN(Cc1ccc(OC)cc1)c1ncccn1	3.7µM	0	-	1.85µM
Cc1ccccc1NC(=O)C1(NC(=O)c2cccc(N3C(=O)CSC3c3ccccc3)c2)CCCCC1 (configuration not stated)	11.7µM	0	0	?
Cc1ccc(NC(=O)N(Cc2ccco2)Cc2cc3cc(C)cc(C)c3nc2Cl)cc1	?	-	0	?
COc1ccccc1C(CC(=O)Nc1ccccc1C)c1ccc(OC(C)C)cc1 (configuration not stated)	14.7µM	0	0	?
CC(C(=O)N1CCOCC1)(c1ccccc1)c1ccccc1	?	0	0	0
CCOC(=O)c1cc(-c2ccccc2)sc1NC(=O)C(C)C	?	0	0	?
N#Cc1cn(Cc2cccc(Cl)c2)c2ccccc12	9.3µM	0	0	0
CCC(=O)c1ccc(OCC(=O)NCC2(N3CCCCC3)CCCCC2)cc1	0	0	0	4.7µM
SMILES	Pf growth 48h	AMA1-RON2 inh	SARS PLP yeast	Pf growth 96h
Brc1ccc(CN2C3=NCCCN3c3ccccc32)cc1	11.7µM	0	0	0
CC(NCc1ccccc1C(F)(F)F)C(O)c1ccccc1 (configuration not stated)	8.28µM	0	0	0
CCc1noc(C)c1C(=O)N(C)CC(=O)Nc1cccc(OC)c1	0	0	0	0
CCc1ccc2nc(/N=C(\N)NC(=O)c3ccccc3)nc(C)c2c1	9.28µM	0	0	10.4µM
COc1ccc(S(=O)(=O)N(CC(=O)NCc2ccccn2)c2ccc(Cl)cc2)cc1	10.4µM	0	0	0
CN(C)c1nc(SCc2ccccc2Cl)nc2c1CCCC2	?	0	0	?
CCOC(=O)N/N=C(/C)c1ccc(N2C(=O)C3CCCCC3C2=O)cc1 (configuration not stated)	0	0	0	?
Cc1nc(N2CCN(C(=O)c3ccco3)CC2)c(C#N)c2c1CCCC2	?	0	0	?
O=S1(=O)CCN2C(c3cccc4ccccc34)=CSC2=N1	0	0	0	0[5.75 µM]
CN1C(=O)C(=Cc2ccccc2OCCOc2ccc([N+](=O)[O-])cc2)C(=O)N(C)C1=O	0	0	0	11.7µM
CC(C)OCCCn1c(-c2ccco2)nc2nc3ccccc3nc21	?	0	0	3.3µM
Cc1cc(N=Nc2c(O)c3ccccc3[nH]c2=O)ccc1N=Nc1ccc(C(=O)N(C)C)cc1	1.9µM	0	0	2.1µM
COc1ccc(CN(CCC(c2ccccc2)c2ccc(OC(C)C)cc2)C(=O)CCl)cc1OC (configuration not stated)	?	0	0	3.7µM
O=C(Nc1ccc(Cl)cc1)Nc1nc(-c2sccc2Br)cs1	8.28µM	0	0	9.28µM
CC1=C(C(=O)Nc2cccc([N+](=O)[O-])c2)C2(CCC(C)CC2)OC1=O (configuration not stated)	?	0	0	0.37µM
CCN(CC)c1ccc(C=NCCNS(=O)(=O)c2ccc(C)cc2)cc1	0	0	0	0
O=C(NCc1ccccc1)C(=O)NCC(c1ccco1)N1CCOCC1 (configuration not stated)	0	0	0	0
COc1cc(NC(C)=O)ccc1NC(=O)c1cc2ccccc2o1	0	0	0	11.7µM
CCOC(=O)c1cc(-c2ccccc2)sc1NC(=O)C(C)Sc1nnnn1C (configuration not stated)	?	0	0	10.4µM
Oc1ccccc1C(Nc1nccs1)c1ccc2cccnc2c1O (configuration not stated)	1.9µM	0	0	2.6µM
O=C(CN1CCCCC1)NCC(=O)Nc1ccc(Br)cc1C(=O)c1ccccc1	0	0	0	0
Cc1cccc(-c2nnc(NC(=O)c3ccc(N4C(=O)CCC4=O)cc3)s2)c1	?	0	0	4.65µM
CN(C)CCN(C(=O)/C=C/c1cccs1)c1nc2c(F)cc(F)cc2s1	11.7µM	?	0	?
COc1ccc(C(CNC(=O)c2cccc(NS(=O)(=O)c3ccccc3)c2)N2CCCC2)cc1 (configuration not stated)	-	0	-	-
Cc1ccc(SC[C@H](Cc2ccccc2)N2CC[C@@H](NC(=O)OCc3ccccc3)CCC2=O)cc1	?	-	0	8.3µM
SMILES	Pf growth 48h	AMA1-RON2 inh	SARS PLP yeast	Pf growth 96h
COCCNC(=O)c1ccccc1NC(=O)C1COc2ccccc2O1 (configuration not stated)	0	0	0	?
CCOC(=O)c1cc(-c2ccccc2)sc1NC(=O)COC	0	0	0	0
CCOc1ccc(NC(=O)c2ccc(CN3CCc4ccccc4C3)cc2)cc1	0	0	-	5.2µM
CCC(C)NC(=O)c1ccccc1NC(=O)C1COc2ccccc2O1 (configuration not stated)	1.2µM	0	0	?
Cc1cccc(-n2c(-c3ccco3)nc3nc4ccccc4nc32)c1	0	-	0	0
CCOC(=O)C1=C(CBr)NC(=O)NC1C (configuration not stated)	0	0	0	0
CCCCn1nc2cc(C(=O)NCC3CC3)ccc2c1OCC	?	0	0	?
CC1(C(=O)NS(=O)(=O)c2cccc(C#N)c2)CCN1C(=O)Cc1ccccc1Cl (configuration not stated)	-	0	-	-
